Experimental data: the supplement of paper PMC11732987, “Enantioselective OTUD7B fragment discovery through chemoproteomics screening and high-throughput optimisation” (Communications Chemistry, 2025)

Experiments:
Assay in all cases: log2 ratio of Biotin-Ahx-Ub-VS probe labelling (fragment/DMSO); higher = less target engagement (more negative = stronger competition), active = hit call of the paper (q ≤ 0.05, log2 ratio ≤ -1)
Conditions in all cases: compound concentration: 200 uM; treatment time: 3 h
[1] = biological target: T1, USP19 (UniProt O94966)
T1 sequence (whole entry): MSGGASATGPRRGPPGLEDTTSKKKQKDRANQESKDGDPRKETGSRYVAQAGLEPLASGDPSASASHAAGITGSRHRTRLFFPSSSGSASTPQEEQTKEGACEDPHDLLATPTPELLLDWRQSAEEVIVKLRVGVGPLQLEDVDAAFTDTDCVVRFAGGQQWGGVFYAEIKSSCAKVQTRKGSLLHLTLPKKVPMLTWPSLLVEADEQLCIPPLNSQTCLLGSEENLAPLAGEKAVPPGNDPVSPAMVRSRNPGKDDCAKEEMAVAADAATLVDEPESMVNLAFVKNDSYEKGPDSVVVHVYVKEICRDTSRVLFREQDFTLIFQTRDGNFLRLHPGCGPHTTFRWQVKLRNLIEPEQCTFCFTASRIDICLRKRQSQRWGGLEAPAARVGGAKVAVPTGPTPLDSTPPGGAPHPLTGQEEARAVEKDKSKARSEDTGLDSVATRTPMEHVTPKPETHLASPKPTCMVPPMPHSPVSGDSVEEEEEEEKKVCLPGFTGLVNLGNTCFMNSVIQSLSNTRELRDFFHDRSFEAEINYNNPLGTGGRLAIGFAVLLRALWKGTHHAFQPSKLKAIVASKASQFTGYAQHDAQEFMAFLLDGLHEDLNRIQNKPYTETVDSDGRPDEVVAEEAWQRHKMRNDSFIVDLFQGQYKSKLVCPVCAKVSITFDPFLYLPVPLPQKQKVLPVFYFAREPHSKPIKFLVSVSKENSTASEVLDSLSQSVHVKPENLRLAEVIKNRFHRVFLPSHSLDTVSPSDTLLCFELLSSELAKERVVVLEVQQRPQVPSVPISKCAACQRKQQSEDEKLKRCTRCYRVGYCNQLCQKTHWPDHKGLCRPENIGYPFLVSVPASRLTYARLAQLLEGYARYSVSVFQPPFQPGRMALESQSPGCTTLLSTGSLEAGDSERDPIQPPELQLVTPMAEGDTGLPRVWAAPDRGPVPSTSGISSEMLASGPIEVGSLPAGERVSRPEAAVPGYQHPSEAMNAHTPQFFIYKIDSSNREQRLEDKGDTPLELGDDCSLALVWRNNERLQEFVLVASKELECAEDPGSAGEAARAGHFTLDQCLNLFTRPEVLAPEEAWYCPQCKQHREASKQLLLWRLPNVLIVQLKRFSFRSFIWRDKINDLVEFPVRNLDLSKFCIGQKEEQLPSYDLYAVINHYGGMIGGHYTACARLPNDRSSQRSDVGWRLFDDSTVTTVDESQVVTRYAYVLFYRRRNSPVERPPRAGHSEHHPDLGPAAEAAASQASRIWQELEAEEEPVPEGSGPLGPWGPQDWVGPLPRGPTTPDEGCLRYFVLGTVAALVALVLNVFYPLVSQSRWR
In short: (§1)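 Triplicate samples of HEK293T lysate, 495 µg each, received fragment at 200 µM or vehicle for 3 h, followed by Biotin-Ahx-Ub-VS (0.5 µM final) for 1 h. After NeutrAvidin enrichment of labelled DUBs and LysC/trypsin digestion, peptides were run by diaPASEF LC-MS/MS. The values are average log2 fragment/vehicle ratios from global-median-normalised Spectronaut label-free quantities, tested by unpaired t-test on proteins having ≥2 unique peptides.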

[2] = biological target: T2, USP22 (UniProt Q9UPT9)
T2 sequence (whole entry): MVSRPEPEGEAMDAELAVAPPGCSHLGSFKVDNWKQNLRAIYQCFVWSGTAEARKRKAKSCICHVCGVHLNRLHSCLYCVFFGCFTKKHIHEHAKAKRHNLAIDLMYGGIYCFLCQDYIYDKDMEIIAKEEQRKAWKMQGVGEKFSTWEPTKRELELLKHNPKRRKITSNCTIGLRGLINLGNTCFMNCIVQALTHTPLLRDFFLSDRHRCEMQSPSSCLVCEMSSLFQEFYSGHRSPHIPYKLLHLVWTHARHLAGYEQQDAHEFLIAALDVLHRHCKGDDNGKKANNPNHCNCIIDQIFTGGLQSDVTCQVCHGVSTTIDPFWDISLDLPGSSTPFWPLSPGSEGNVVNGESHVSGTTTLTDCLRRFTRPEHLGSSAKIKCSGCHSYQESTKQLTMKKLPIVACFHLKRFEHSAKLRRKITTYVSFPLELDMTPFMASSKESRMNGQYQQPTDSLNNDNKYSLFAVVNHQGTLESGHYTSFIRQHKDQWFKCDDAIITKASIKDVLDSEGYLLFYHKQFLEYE
In short: as §1

[3] = biological target: USP24 (UniProt Q9UPU5)
In short: as §1

[4] = biological target: T3, USP25 (UniProt Q9UHP3)
T3 sequence (whole entry): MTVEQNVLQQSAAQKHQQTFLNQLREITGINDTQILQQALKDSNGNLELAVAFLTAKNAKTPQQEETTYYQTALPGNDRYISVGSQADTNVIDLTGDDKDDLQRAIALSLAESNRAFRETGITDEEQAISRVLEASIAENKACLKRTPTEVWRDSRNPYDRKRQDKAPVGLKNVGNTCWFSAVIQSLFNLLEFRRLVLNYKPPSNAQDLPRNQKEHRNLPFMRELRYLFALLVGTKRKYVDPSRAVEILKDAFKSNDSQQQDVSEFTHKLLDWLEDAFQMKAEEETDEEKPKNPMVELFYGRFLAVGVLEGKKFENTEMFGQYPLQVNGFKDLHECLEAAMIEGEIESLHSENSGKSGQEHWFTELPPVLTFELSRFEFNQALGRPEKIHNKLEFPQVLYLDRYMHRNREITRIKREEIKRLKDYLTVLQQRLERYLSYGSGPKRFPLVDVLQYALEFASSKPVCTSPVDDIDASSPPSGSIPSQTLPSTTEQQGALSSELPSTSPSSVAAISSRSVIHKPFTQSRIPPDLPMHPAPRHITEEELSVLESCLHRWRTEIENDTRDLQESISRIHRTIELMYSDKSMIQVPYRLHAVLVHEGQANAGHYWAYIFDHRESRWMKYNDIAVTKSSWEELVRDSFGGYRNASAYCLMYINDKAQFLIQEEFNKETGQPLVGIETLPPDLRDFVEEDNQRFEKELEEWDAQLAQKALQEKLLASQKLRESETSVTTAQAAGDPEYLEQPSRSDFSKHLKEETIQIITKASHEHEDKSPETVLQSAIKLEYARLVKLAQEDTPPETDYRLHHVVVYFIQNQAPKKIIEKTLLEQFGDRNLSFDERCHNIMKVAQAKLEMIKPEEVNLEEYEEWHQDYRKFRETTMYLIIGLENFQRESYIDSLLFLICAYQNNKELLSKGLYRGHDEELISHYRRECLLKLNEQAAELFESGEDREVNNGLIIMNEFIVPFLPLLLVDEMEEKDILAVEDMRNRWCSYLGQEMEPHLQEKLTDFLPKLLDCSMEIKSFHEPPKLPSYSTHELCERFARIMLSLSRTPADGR
In short: as §1

[5] = biological target: T4, USP28 (UniProt Q96RU2)
T4 sequence (whole entry): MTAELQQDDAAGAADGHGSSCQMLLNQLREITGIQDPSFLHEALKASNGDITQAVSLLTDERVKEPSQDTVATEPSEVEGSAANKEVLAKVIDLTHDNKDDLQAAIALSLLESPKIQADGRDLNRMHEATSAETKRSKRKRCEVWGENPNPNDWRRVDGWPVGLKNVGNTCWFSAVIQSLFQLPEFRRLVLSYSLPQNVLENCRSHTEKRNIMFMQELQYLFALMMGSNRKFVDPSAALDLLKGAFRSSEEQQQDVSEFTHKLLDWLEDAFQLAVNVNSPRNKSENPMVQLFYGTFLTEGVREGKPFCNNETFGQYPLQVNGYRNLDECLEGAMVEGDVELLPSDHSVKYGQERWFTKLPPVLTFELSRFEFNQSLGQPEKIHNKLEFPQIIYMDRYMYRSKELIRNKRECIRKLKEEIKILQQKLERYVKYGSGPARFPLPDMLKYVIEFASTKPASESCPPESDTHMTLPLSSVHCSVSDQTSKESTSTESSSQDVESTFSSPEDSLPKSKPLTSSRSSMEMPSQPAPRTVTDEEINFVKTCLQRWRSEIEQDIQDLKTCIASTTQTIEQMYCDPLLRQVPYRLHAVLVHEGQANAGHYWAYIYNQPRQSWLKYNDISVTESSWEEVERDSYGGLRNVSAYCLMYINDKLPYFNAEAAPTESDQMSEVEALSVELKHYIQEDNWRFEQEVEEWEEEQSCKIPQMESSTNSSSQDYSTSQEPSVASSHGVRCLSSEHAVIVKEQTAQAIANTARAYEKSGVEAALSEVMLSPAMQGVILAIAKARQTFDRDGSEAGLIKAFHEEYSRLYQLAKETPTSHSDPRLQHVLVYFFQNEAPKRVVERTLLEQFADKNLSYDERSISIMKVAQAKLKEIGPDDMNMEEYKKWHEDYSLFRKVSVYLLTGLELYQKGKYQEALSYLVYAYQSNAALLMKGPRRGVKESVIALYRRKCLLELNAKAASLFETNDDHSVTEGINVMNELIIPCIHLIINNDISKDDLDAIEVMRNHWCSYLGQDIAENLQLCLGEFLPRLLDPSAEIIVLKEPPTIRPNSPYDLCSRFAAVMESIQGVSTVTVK
In short: as §1

Measured: log2 ratio of Biotin-Ahx-Ub-VS probe labelling

USP24, sequence (Q9UPU5 whole entry): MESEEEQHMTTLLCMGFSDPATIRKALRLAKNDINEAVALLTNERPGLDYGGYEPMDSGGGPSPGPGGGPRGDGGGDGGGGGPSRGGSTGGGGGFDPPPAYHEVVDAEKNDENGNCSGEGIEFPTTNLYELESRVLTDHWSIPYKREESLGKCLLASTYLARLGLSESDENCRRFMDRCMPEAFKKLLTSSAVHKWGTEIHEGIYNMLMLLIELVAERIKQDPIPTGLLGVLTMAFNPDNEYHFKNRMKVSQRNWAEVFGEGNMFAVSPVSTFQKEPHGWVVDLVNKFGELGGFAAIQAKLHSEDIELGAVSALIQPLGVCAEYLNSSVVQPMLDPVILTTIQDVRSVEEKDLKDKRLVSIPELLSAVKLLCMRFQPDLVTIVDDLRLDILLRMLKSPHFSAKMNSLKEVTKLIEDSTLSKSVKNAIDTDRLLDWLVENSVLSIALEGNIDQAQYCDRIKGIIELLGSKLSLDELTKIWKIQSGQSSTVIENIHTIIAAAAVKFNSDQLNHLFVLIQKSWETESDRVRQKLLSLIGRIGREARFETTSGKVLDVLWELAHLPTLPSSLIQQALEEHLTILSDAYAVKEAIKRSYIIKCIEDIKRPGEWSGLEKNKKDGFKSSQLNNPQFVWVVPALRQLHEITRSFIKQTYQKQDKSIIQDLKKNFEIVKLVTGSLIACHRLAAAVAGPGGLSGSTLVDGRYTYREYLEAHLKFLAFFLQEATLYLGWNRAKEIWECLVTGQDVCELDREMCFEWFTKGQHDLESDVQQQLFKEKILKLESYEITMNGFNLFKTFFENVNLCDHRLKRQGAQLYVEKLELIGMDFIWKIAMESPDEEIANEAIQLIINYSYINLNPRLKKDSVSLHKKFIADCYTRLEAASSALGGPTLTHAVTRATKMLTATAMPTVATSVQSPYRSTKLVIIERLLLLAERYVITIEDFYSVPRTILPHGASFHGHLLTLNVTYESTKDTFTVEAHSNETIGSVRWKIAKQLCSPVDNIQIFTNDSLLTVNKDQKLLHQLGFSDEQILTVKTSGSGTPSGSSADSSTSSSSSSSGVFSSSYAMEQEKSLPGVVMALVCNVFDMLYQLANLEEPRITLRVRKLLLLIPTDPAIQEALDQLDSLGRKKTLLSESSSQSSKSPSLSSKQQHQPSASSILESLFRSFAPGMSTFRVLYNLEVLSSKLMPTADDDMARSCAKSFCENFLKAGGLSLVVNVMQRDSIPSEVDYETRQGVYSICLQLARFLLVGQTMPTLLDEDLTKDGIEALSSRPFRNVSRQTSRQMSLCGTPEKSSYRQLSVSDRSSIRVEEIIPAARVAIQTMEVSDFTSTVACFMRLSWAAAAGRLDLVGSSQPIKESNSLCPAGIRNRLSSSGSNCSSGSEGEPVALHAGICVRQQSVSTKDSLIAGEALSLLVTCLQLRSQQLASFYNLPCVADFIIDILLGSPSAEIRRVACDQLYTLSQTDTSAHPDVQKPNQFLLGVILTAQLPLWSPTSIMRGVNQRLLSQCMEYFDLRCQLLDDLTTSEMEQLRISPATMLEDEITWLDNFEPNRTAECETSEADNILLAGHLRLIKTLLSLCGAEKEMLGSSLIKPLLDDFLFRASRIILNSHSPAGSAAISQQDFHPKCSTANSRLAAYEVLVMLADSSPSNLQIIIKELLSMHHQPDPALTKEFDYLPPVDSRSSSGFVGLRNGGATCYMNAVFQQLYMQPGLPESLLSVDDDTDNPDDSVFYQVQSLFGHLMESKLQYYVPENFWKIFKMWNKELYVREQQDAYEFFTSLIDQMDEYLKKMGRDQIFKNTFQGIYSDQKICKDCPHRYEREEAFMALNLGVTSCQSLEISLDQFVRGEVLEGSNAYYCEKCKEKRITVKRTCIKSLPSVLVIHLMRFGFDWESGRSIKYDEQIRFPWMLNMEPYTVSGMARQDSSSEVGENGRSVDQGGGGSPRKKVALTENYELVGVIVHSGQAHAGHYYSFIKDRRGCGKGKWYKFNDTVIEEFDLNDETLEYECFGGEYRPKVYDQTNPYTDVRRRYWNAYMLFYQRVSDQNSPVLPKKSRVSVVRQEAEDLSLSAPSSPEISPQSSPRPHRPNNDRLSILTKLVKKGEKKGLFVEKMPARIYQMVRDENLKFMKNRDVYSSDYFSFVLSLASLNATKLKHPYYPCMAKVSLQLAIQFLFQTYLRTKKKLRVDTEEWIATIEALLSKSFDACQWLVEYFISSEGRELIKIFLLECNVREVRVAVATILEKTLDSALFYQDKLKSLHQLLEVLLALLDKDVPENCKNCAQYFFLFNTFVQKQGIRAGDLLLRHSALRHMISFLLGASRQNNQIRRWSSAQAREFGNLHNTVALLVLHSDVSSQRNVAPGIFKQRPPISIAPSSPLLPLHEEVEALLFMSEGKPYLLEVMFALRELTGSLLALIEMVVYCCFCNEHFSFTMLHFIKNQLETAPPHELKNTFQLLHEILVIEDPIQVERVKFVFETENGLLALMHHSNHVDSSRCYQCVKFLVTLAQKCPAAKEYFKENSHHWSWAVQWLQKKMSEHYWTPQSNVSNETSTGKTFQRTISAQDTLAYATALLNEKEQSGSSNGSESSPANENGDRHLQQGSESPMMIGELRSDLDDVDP

C#Cc1cccc(NC(=O)CCl)c1
inactive: [1] -0.38 | [2] -0.379 | [3] -0.837 | [4] -0.804 | [5] -0.906
